# Screening results deposited in PubChem by several laboratories.
# Hits are enriched below; roughly 4.1% of the tested compounds scored in any of these assays.
# FBA Mtb inh: Mtb FBA enzyme inhibitors, primary screen, biochemical, fluorescence, strain H37Rv. purified M. tuberculosis FBA, fluorescence read-out. inhibition, % at 1 µM. 360,000 tested, 2.3% active; in the data active means inhibition above about 27%;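 further: 0% = vehicle and 100% = reference inhibitor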
# Vc quorum ag: inducers of Vibrio cholerae quorum light production without autoinducers, primary screen, BH1578 luxS cqsA deficient, single point; V. cholerae BH1578 lux reporter, luminescence, 6 h; activation, % at 18.7 µM; 350,000 tested, 0.16% active; AID 588436, 2011; in the data active means activation mostly above about 9.7%, no sharp cut-off
# GDH-TPI inh: GDH-TPI coupling enzyme inhibitors, primary screen, artefact control for M. tuberculosis FBA inhibitor project, biochemical, absorbance, full deck; GDH-TPI coupled enzyme counterscreen, NADH absorbance; AID 588335, 2011; inhibition, % at 4.8 µM; 360,000 tested, 1.2% active; in the data active means inhibition above about 30%;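 further: 0% = DMSO wells and 100% = wells lacking the enzyme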
# UGM FP inh: M. tuberculosis UGM enzyme inhibitors, primary screen, biochemical, fluorescence polarization, single point; UDP-galactopyranose mutase (Mycobacterium tuberculosis (strain ATCC 25618 / H37Rv)), …; purified UGM, fluorescence polarization probe displacement; inhibition, % at 10 µM; 320,000 tested, 0.06% active; AID 504406, 2011; in the data active means inhibition above about 10%, passing the limit was not always enough
# RecA splice inh: Mtb RecA intein splicing inhibitors, primary screen, biochemical, fluorescence, HTS; cell-free RecA intein splicing; 290,000 tested, 0.75% active; inhibition, % (no concentration beside the values); Protein RecA (Mycobacterium tuberculosis (strain ATCC 25618 / H37Rv)), P9WHJ3; AID 2221, 2009; in the data active means inhibition above about 30%;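 further: 0% = vehicle wells and 100% = reference inhibitor control wells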
# Target sequence (P9WHJ3 whole entry, looked up, canonical isoform): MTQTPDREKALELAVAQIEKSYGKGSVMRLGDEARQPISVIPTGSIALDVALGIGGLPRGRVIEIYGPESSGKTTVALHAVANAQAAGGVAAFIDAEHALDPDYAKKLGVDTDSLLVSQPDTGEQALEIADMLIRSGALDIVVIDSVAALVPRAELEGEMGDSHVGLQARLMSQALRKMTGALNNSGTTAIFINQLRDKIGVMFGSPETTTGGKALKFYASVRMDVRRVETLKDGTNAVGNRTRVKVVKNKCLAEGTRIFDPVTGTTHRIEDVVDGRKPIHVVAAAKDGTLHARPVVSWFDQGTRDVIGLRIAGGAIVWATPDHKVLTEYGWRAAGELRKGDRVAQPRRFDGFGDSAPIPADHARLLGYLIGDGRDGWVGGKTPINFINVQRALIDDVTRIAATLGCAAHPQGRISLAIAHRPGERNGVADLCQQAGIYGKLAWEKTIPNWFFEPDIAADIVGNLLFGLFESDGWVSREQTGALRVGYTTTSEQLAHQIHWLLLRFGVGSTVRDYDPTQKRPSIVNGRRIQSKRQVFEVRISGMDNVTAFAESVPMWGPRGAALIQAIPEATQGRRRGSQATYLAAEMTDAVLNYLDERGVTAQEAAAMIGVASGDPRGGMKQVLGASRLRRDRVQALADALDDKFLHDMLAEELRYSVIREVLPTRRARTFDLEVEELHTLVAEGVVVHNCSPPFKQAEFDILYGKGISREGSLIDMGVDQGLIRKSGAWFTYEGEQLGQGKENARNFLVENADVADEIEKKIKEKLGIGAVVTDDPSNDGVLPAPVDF
# Rv3671c protease: Rv3671c serine protease inhibitors, primary screen, biochemical, fluorescence polarization, M. tuberculosis H37Rv; 320,000 tested, 0.048% active; inhibition, % at 5.96 µM; P9WHR9; in the data active means inhibition above about 38%;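 further: extracellular domain of Rv3671c used as enzyme; 0% = enzyme with DMSO and 100% = no enzyme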
# An asterisk follows results filed as active; i = inactive; nt = no result given; + = active, no number.
SMILES,FBA Mtb inh,Vc quorum ag,GDH-TPI inh,UGM FP inh,RecA splice inh,Rv3671c protease
C=CCSC1=NC(=O)/C(=C/c2cccs2)S1,-1,0,28,1,nt,0
O=S(=O)(N/N=C/c1ccc(N2CCOCC2)cc1)c1ccc(Br)cc1,1,i,36*,0,3,-4
CC(C)C1=CC2=CCC3C(C)(C(=O)O)CCCC3(C)C2CC1 (centres undefined) (tested in a mixture with another compound),nt,nt,nt,2,6,0
O=c1c2ccccc2nc2n1CCCCN2,68*,nt,3,0,1,7
Cc1ccc(C(CC(=O)c2ccco2)SCCO)cc1 (centres undefined),1,i,33*,1,2,-5
CCc1cc(C(=O)Cc2ccc(F)cc2)c(O)cc1O,4,0,27,-2,6,-13
O=C(CCCc1ccccc1)NCCS(=O)(=O)N1CCN(c2ccccc2F)CC1,3,0,1,0,-2,1
Cn1c(C(C#N)C(=O)c2ccco2)nc2ccccc21 (centres undefined),4,-4,33*,-1,1,-2
Cc1c(NC(=O)C(C)NCC2CCCO2)c(=O)n(-c2ccccc2)n1C (centres undefined),+,0,7,-1,0,1
O=C(c1cccnc1)N1CCN(c2ccc(Cl)cc2)CC1,3,0,32*,-2,-1,10
COc1ccc(C(=O)N/C(=C/c2cccnc2)C(=O)N2CCCCCC2)cc1OC,0,-1,18,0,2,-3
N#CCSc1ccc2nc(-c3ccccc3)cn2n1,134*,0,22,-1,-2,0
CC(/C=N/NC(=O)c1nnn(-c2nonc2N)c1C(C)C)=C\c1ccco1,5,i,37*,0,12,3
COc1cc(/C=N/NC(=O)c2ccc(-n3cccc3)cc2)ccc1O,-2,0,43*,1,-2,15
CC(=O)N1CCN(C(=O)c2cc(S(=O)(=O)N(C)c3ccc(F)cc3)ccc2Cl)CC1,-2,i,-3,-2,1,2
Cc1nn(CC(=O)NCCC2=CCCCC2)c(C)c1[N+](=O)[O-],2,0,2,-1,1,2
O=S(=O)(c1ccc(F)cc1)c1nc(-c2ccc(F)cc2)oc1NCCN1CCOCC1,-1,-2,6,nt,-4,nt
CN(C(=O)CSc1ncnc2sc3c(c12)CCCC3)C1CCS(=O)(=O)C1 (centres undefined),1,1,4,0,nt,-1
CN(C)CCCNC(=O)c1cc2c3ccccc3n(C)c2s1,7,1,18,0,-1,0
COc1ccc2c(c1)[nH]c1c(=O)n(CCCN3CCOCC3)cnc12,4,nt,-1,-1,-2,-3
O=C(c1ccco1)N1CCN(C2CN(CCc3ccccc3)S(=O)(=O)C2)CC1 (centres undefined),4,nt,nt,nt,nt,nt
CCC(=O)/C=C1\Sc2ccc(OC)cc2N1CC,0,-1,31*,3,-7,-1
Cc1oncc1C(=O)Nc1ccc2ccccc2c1,-1,1,-3,nt,-3,nt
C=CCn1c(N)c(C(=O)NCC2CCCO2)c2nc3ccccc3nc21 (centres undefined),144*,i,4,3,i,-123
CCOC(=O)c1c(N)n(C2CC(C)(C)NC(C)(C)C2)c2nc3ccccc3nc12,154*,i,23,-2,-206,4
SMILES,FBA Mtb inh,Vc quorum ag,GDH-TPI inh,UGM FP inh,RecA splice inh,Rv3671c protease
O=C(N/N=C/c1c(O)n(C2CCCCC2)c(=S)[nH]c1=O)c1ccccc1O,7,i,15,3,37*,10
c1ccc2nc(-c3ccc(N4CCOCC4)cc3)ccc2c1,13,0,33*,-1,-8,-1
Cc1c(CC(=O)NCCCCCC(=O)O)c(=O)oc2cc3c(cc12)CCC(C)(C)O3,187*,1,11,-1,-2,nt
NS(=O)(=O)c1cc(Cl)c(NC(=O)COC(=O)c2ccccn2)c(Cl)c1,-2,0,16,1,nt,4
CN(C)/C=C/C(=O)c1cccc(Cl)c1,-3,5,42*,1,-1,-4
COC(=O)C1C(O)=C(C=Nc2ccccc2)C(=O)CC1(C)C (centres undefined),-4,0,21,-2,-7,-3
COc1ccccc1CNC(=O)C(=O)c1cn(CC(=O)N2CCCC2)c2ccccc12,-1,-2,14,1,0,-8
CCN(CC)Cc1nc2nc(Cl)c(Cl)nc2[nH]1,1,i,37*,nt,nt,nt
Cc1ccc(C(=O)c2c3ccc(C(F)(F)F)cc3nn2CCC(N)=O)cc1,-2,i,17,0,0,-1
CCN(CC)CCNC(=O)c1cc2cc3ccc(OC)cc3nc2o1,+,0,27,-3,-4,0
COc1ccc(-c2sc3cc4c(cc3c2C#CC2(O)CCCCC2)OCO4)cc1,6,0,12,-2,nt,-14
O=C(NCCOc1ccccc1F)c1cccc(S(=O)(=O)N2CCN(c3ccccc3)CC2)c1,3,i,7,-2,-1,-21
CCOCCCn1c(-c2ccc(Cl)cc2)n[nH]c1=S,4,nt,-2,-2,-1,-3
Nc1c(S(=O)(=O)c2cccs2)c2nc3ccccc3nc2n1/N=C/c1cccc(O)c1,19,-7,45*,-2,-3,-141
COc1ccc(/C=N/NC(=O)c2c(C)nc3ccc(Br)cn23)cc1OC,-2,-1,46*,-3,2,1
CCC(=O)Nc1ccc(C(=O)NNC(=O)c2ccc([N+](=O)[O-])cc2)cc1,0,i,3,1,1,-8
C=CCn1c(=O)c(C#N)cc2c(=O)n3ccccc3nc21,+,0,-1,1,-1,2
CCN(CC)c1ccc(C=Nc2ccccc2)c(O)c1,-2,-2,34*,-1,-5,-6
COc1ccc2c(c1)c(=O)oc1cc(OCC(=O)N3CCCC(C)C3)ccc12 (centres undefined),116*,0,17,0,-19,-8
CCC(C)NCCOc1ccccc1C (centres undefined),1,24*,9,-1,-1,-3
Clc1ccccc1-c1ccc(/C=N/n2cnnc2)o1,1,0,55*,-1,3,-6
CNC(=O)Cn1nc(-c2ccc(C)cc2)c2ccccc2c1=O,0,0,3,4,nt,-5
Fc1cccc(/C=N/Nc2ncnc3nc[nH]c23)c1,0,0,42*,1,-6,1
